PI5P4K alpha inh = qHTS for Inhibitors of phosphatidylinositol 5-phosphate 4-kinase (PI5P4K) | PI5P4Kalpha enzyme, ADP-Glo luminescence, 60 min; active compounds read low | max response, % | 330,000 tested, 1.2% active | AID 652105, 2013; active = max response of -50% or lower; inconclusive = between -30% and -50%; inactive = -30% or higher; also: value at the top dose of about 77 µM
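qHTS, 1536-well: enzyme/substrate mix, compound by pin tool, 5 microM ATP final; RT 60 min; ADP-Glo reagents 1 (45 min) then 2 (30 min); luminescence.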
BAZ2B block = qHTS Assay for Inhibitors of BAZ2B; Bromodomain adjacent to zinc finger domain protein 2B (Homo sapiens), Q9UIF8; AlphaScreen BAZ2B-H3K14Ac peptide displacement; Potency, µM (top dose mostly 114 µM), hits mostly inhibitors; 360,000 tested, 4.4% active; AID 504333, 2011; also: nearly all actives have a fitted effect of over 60% in size
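BAZ2B 50 nM plus b-H3(5-23)K14Ac 50 nM, PBS pH 7.4/0.01% Tween-20, 30 min RT; compound added (max 110 uM), 30 min RT; streptavidin donor/Ni-chelate acceptor beads 10 ug/mL final, 20 min dark; AlphaScreen read.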
JMJD2A Tudor = qHTS Assay for Inhibitors of JMJD2A-Tudor Domain; Potency, µM (titrated, usually from 114 µM), actives largely listed as inhibitors; AlphaScreen JMJD2A-Tudor / H3K4me3 peptide binding; Lysine-specific demethylase 4A (Homo sapiens), O75164; 390,000 tested, 4.4% active; also: nearly all actives have a fitted effect of over 50% in size
HP1b binding inh = HTS for Inhibitors of HP1-beta Chromodomain Interactions with Methylated Histone Tails; Chromobox protein homolog 1 (Homo sapiens), P83916; AlphaScreen HP1-beta / biotin-H3K9me3 peptide binding; Potency, µM (top dose mostly 114 µM), hits mostly inhibitors; 390,000 tested, 0.56% active; AID 540317, 2011; also: nearly all actives have a fitted effect of over 70% in size
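HP1-beta protein (50 nM final) preincubated 30 min at room temperature with biotinylated H3(1-18)K9me3 peptide (50 nM) in PBS pH 7.4, 0.01% Tween-20, then compound added for 30 min. AlphaScreen streptavidin donor/nickel chelate acceptor beads (10 ug/mL final), 30 min dark, luminescence read.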
G9a block = qHTS Assay for Inhibitors of Histone Lysine Methyltransferase G9a; Potency, µM (top dose mostly 102 µM), hits mostly inhibitors; 350,000 tested, 8.8% active; G9a H3K9 monomethylation, AlphaScreen, 2 h; Histone-lysine N-methyltransferase EHMT2 (Homo sapiens), Q96KQ7; AID 504332, 2011; also: nearly all actives have a fitted effect of over 75% in size
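Compounds were preincubated with 20 nM G9a for 15 min, after which biotinylated H3K9 peptide (500 nM) and SAM (20 uM) started a 2 h room-temperature reaction. Monomethylated product was quantified by antibody-based AlphaScreen chemiluminescence.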
PLK1 PBD inh = qHTS for Inhibitors of PLK1-PDB (polo-like kinase 1 - polo-box domain): Primary Screen | Plk1 PBD binding of FITC phosphopeptide, fluorescence polarization | Potency, µM, most hits filed as inhibitors | 360,000 tested, 2.8% active; also: series mostly up to about 57 µM; nearly all actives have a fitted effect of over 65% in size
Numbers stand for hits; i = inactive; ? = inconclusive; nt = no result given; [ ] = dose if it differs, or a comment. Shown are actives, neighbours in structure and some others; about 12% of the full set was active somewhere. Unless noted, calls follow the shape of the dose curve; as a rule, active = well fitted curve in the direction sought with a large enough effect; inconclusive = small, poorly fitted or top-dose-only effect, or another doubt; inactive = no such curve, though single readings can be large; an effect the other way counts as inactive or inconclusive.

SMILES	PI5P4K alpha inh	BAZ2B block	JMJD2A Tudor	HP1b binding inh	G9a block	PLK1 PBD inh
CC(C)C[C@@H](CN1CCC[C@H]1CN1C(=O)C(=O)NC[C@@H]1Cc1ccc(O)cc1)N1C[C@H](Cc2ccccc2)N(CC2CCCCCC2)C(=O)C1=O	i	nt	nt	nt	nt	i
Cc1cccc(-c2noc(CN(C(C)C)S(=O)(=O)c3ccc(Br)cc3)n2)c1	nt	i	i	i	i	nt
Cc1ccsc1-c1cc2nc(NCCCN(C)C)n(C)c(=O)c2s1	i	nt	nt	nt	nt	i
CN(C)C1=NC[C@H](Cc2ccccc2)N1CCCC1CCCCC1	i	i	i	i	i[2.33 µM]	i
O=[N+]([O-])c1ccc(S(=O)(=O)N/N=C/c2ccc3c(c2)OCO3)cc1	i	?	i	i	50.1µM	i
O=C1NC(C(=O)O)=CC(c2ccc([N+](=O)[O-])cc2)N1 (stereo not given)	i	?	17.8µM	i	8.91µM	i
COc1ccc(C(C(=O)NC2CCCC2)N(CC2CCCO2)C(=O)Cc2cccs2)cc1OC (stereo not given)	i	i	i	i	i	i
CNC(=S)Nc1cccc(S(=O)(=O)NC2=NCCC2)c1	i	nt	i	i	50µM	i
CN(C(=O)CC1C(=O)NCCN1Cc1c(F)cccc1Cl)C1CCOCC1 (stereo not given)	i	i	i	i	45µM	i
NC(=Nc1ccc(N)cc1)C(N)=Nc1ccc(N)cc1	i	5.6µM	25µM	i	?	i
Cc1cccc(N2CCN(C(=O)c3csc4ccccc34)CC2C)c1 (stereo not given)	i	?	?	i	50µM	i
COc1ccc(S(=O)(=O)NCCc2csc(-c3ccc(F)cc3)n2)cc1F	nt	i	i	i	i	nt
COc1ccc(-n2c(=O)c3c4c(sc3n(Cc3ccc(C(C)(C)C)cc3)c2=O)CCC4)c(OC)c1	nt	i	?	i	?	nt
O=C(N/N=C/c1cc(Cl)ccc1O)c1cccnc1	i	7.9µM	45µM	i	nt	i
CC(C)CN1CC[C@@]2(CCCN(C(=O)c3cc(C(F)(F)F)cc(C(F)(F)F)c3)C2)C1	nt	nt	nt	nt	i[12.7 µM]	nt
O=c1[nH]c(SCc2ccc([N+](=O)[O-])cc2)nc2[nH]ncc12	i	i	i	i	i	i
O=C(c1ccc(-c2cccc([N+](=O)[O-])c2)o1)N1CCN(c2ccc([N+](=O)[O-])cc2)CC1	i	i	i	i	?	i
CCOc1c(C=C(C#N)C#N)c2ccccc2n1CC	i	i	?	i	10µM	i
CC1(C)C2CCC(CN=C(N)CSS(=O)(=O)O)C1C2 (stereo not given)	i	nt	nt	nt	nt	4.7µM
CCOc1ccc(C2c3[nH]c4ccccc4c3C[C@H]3C(=O)N(C4CCN(Cc5ccccc5)CC4)CC(=O)N23)cc1OC (stereo not given in full)	i	?	?	i	?	i
Cc1ccc(OCc2cc(C(=O)N3CCc4[nH]cnc4C3c3ccccn3)no2)cc1C (stereo not given)	i	?	?	i	71µM	i
O=C1CSC(=S)N1c1cccc(Cl)c1	i	i	i	i	i	?
CCCCn1c(N)c(N(CCOC)C(=O)c2cnc(C)cn2)c(=O)[nH]c1=O	i	i	i	i	40µM	i
O=C1OC(c2cccs2)=N/C1=C/c1ccc(-c2cccc(C(=O)O)c2)o1	-70.2	25.1µM	50.1µM	?	7.94µM	i
Cc1ccc(-c2noc(-c3ccno3)n2)cc1	i	i	i	i	i	i
Cc1cc(O)c(/C=N/Nc2ccc(Cl)cc2)c(=O)o1	i	i	?	i	8.9µM	i

High-throughput results: PubChem, National Center for Advancing Translational Sciences (NCATS)
